pKd: −log10 of the molar value.

For the experiment, the target named is T1, Eip93f (Drosophila melanogaster, UniProt Q9VD60 752-830).
T1 sequence: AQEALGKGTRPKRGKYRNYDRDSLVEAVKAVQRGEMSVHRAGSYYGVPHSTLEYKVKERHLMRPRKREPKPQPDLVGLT
In words: FP; 33 mM phosphate pH 7.0, 90 mM NaCl, 0.01% Tween 20, 0.1 mM DTT, 0.5% agarose; room temperature. Conditions: tags: N-GST (pGEX-6P-1, kept); dsDNA, one strand shown.
With CATAGCCGAAAGTCG, the binding signal is 2.41 Kd / Kd of best base at the position.

With CATAGCCGCAAATCG, the binding signal was 20 Kd / Kd of best base at the position.

With AATAGCCGAAAATCG, the binding signal was 1.22 Kd / Kd of best base at the position.

As for CATAGCCGAAAATCA, the binding signal is 1.07 Kd / Kd of best base at the position.

CATAACCGAAAATCG: the binding signal is 1.73 Kd / Kd of best base at the position.

Consider CATAGACGAAAATCG, for which the binding signal was 3.01 Kd / Kd of best base at the position.

For CAAAGCCGAAAATCG, the binding signal is 1.57 Kd / Kd of best base at the position.

As to CATAGCCGTAAATCG, the binding signal is 13.1 Kd / Kd of best base at the position.

For the sequence CATAGCCGAAATTCG, the binding signal was 1.52 Kd / Kd of best base at the position.

CATAGCCGAAAATCT: the binding signal was 1.07 Kd / Kd of best base at the position.

For the sequence CATAGCCGAAAATAG, the binding signal is 1.65 Kd / Kd of best base at the position.

As to CATAGCCGGAAATCG, the binding signal is 7 Kd / Kd of best base at the position.

CATAGCGGAAAATCG: the binding signal is 16.4 Kd / Kd of best base at the position.

Take CATACCCGAAAATCG: the binding signal was 1.36 Kd / Kd of best base at the position.

For the sequence GATAGCCGAAAATCG, the binding signal was 1.29 Kd / Kd of best base at the position.

CATAGCCAAAAATCG: the binding signal is 1.28 Kd / Kd of best base at the position.

For CATAGCCGAATATCG, the binding signal was 2.21 Kd / Kd of best base at the position.

CCTAGCCGAAAATCG: the binding signal is 1.59 Kd / Kd of best base at the position.

As to CATAGCCTAAAATCG, the binding signal is 1.82 Kd / Kd of best base at the position.

CATAGCCGAAACTCG: the binding signal was 2.54 Kd / Kd of best base at the position.

As to CGTAGCCGAAAATCG, the binding signal was 1.39 Kd / Kd of best base at the position.

TATAGCCGAAAATCG: the binding signal was 1.35 Kd / Kd of best base at the position.

With CATAGCTGAAAATCG, the binding signal was 4.47 Kd / Kd of best base at the position.

Regarding CATAGCCGAAAAGCG, the binding signal was 1.89 Kd / Kd of best base at the position.

Take CATAGCCGAAAACCG: the binding signal was 1.78 Kd / Kd of best base at the position.

For CATAGCCGAAGATCG, the binding signal was 9.46 Kd / Kd of best base at the position.

For orientation: pKd means the negative decadic logarithm of the Kd, by convention in mol/L. Low readings indicate a large Kd, high ones a small Kd. As to CATAGCCGAAAATCG, the pKd was approximately 7.84.

CATAGCCGATAATCG: the binding signal was 12.1 Kd / Kd of best base at the position.

Take CATAGCCGACAATCG: the binding signal was 20.2 Kd / Kd of best base at the position.

In the case of CATAGCCGAAAATGG, the binding signal was 1.42 Kd / Kd of best base at the position.

With CATTGCCGAAAATCG, the binding signal is 1.02 Kd / Kd of best base at the position.

For CATAGGCGAAAATCG, the binding signal was 3.03 Kd / Kd of best base at the position.

With CATAGCCGAGAATCG, the binding signal was 22.5 Kd / Kd of best base at the position.

With CATATCCGAAAATCG, the binding signal was 1.8 Kd / Kd of best base at the position.

As for CATAGCCGAAAAACG, the binding signal is 1.54 Kd / Kd of best base at the position.

On to CATAGTCGAAAATCG, for which the binding signal was 1.92 Kd / Kd of best base at the position.

In the case of CATCGCCGAAAATCG, the binding signal is 2.02 Kd / Kd of best base at the position.

For the sequence CATAGCCGAAAATCC, the binding signal was 1.04 Kd / Kd of best base at the position.

Turning to CATAGCCGAACATCG, the binding signal is 5.65 Kd / Kd of best base at the position.

For CAGAGCCGAAAATCG, the binding signal is 1.49 Kd / Kd of best base at the position.

Values taken from article PMC5913336, “True equilibrium measurement of transcription factor-DNA binding affinities using automated polarization microscopy”.
